High-throughput results from PubChem BioAssay.
Rows were chosen to be rich in hits. Some 1.8% of all compounds tested hit in one or more screens of this group.
APP transl inh: inhibitors of APP translation via 5'UTR reporter, primary screen, APP 5'UTR luciferase, SH-SY5Y cells; SH-SY5Y APP 5'UTR-luciferase reporter, luminescence; inhibition, % at 2 µM; hit rate 0.82% among 190,000; AID 1285, 2008;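 active = inhibition above a set limit, derived from the sample mean plus 3 SD, cut at about 45% in these data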
KLF5 inh: KLF5 expression inhibitors, primary screen, DLD-1 cells, luminescence. DLD-1 KLF5 promoter-luciferase reporter. inhibition, % at 5 µM. hit rate 0.23% among 290,000. AID 1700, 2009;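 active = inhibition above a per-plate limit of that plate's mean compound inhibition plus 3 SD, cut at about 60% in these data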;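 note: higher means less KLF5 promoter-driven luciferase light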
IEC-6 tox: cytotoxicity in IEC-6 intestinal epithelial cells, primary screen, cytotoxicity control for KLF5 inhibitor project, cell-based, luminescence | inhibition, % at 5 µM | hit rate 0.78% among 290,000 | IEC-6 cytotoxicity, luminescence viability; in the data active = inhibition above about 22%
BaF3 tox: parental Ba/F3 cell viability inhibition, counter-screen for JAK2V617F inhibitor project, murine pro-B, CellTiter-Glo luminescence | CellTiter-Glo ATP luminescence | inhibition, % at 5.6 µM | hit rate 1.1% among 220,000 | AID 1486, 2009;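 active = inhibition above a per-campaign cutoff, the mean inhibition of all tested compounds plus 3 SD, cut at about 27% in these data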
Ba/F3 V617F tox: reduced viability of JAK2V617F-dependent Ba/F3 cells, primary screen, JAK2V617F inhibitor project, cell-based, Ba/F3 EpoR-JAK2V617F, luminescence; ATP luminescence; inhibition, % at 5.6 µM; hit rate 1.1% among 220,000; AID 1446, 2008;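 active = inhibition above the campaign mean plus 3 SD over all tested compounds, cut at about 24% in these data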;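 note: cytokine-independent growth of Ba/F3 cells driven by EpoR plus mutant JAK2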
BaF3 parental 2: parental Ba/F3 cell viability inhibition, counter-screen for JAK2V617F inhibitor project, murine pro-B, CellTiter-Glo luminescence; shares compounds with Ba/F3 V617F tox; cells kept alive by added IL-3; inhibition, % at 5.6 µM; hit rate 31% among 580; AID 1520, 2009;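 active = cell growth inhibition above the hit limit set in the earlier mutant JAK2 cell screen, cut at about 27% in these data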
JAK2V617F conf: viability loss in Ba/F3 EpoR-JAK2V617F cells, confirmation, JAK2V617F inhibitor project, cell-based, luminescence, triplicate | CellTiter-Glo luminescence | hit rate 66% among 580 | shares compounds with Ba/F3 V617F tox | inhibition, % at 5.6 µM;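 active = mean inhibition above the hit cutoff derived in the earlier primary screen, cut at about 25% in these data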;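 note: higher means lower luminescence from reduced cell ATP and viability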
Numbers stand for hits; 0 = inactive; - = no result shown.

SMILES | APP transl inh | KLF5 inh | IEC-6 tox | BaF3 tox | Ba/F3 V617F tox | BaF3 parental 2 | JAK2V617F conf
CCOc1ccc(N2C(=O)CC(N(Cc3ccco3)C(=O)CCC(=O)O)C2=O)cc1 (stereo unspecified) | 0 | 0 | 0 | 0 | 0 | - | -
Cc1ccc(-c2cc(=O)c3cc(C)ccc3[nH]2)cc1 | 0 | 0 | 0 | 0 | 0 | - | -
CCOc1cccc(C2/C(=C(/O)c3ccc4c(c3)CC(C)O4)C(=O)C(=O)N2CCCn2ccnc2)c1 (stereo unspecified) | - | 0 | 0 | - | - | - | -
O=[N+]([O-])c1ccccc1N/N=C/c1cccc(O)c1O | - | 0 | 0 | 0 | 62 | 51 | 96
CCN(CC)C(=O)C1=C(C)NC(=O)NC1c1c(F)cccc1Cl (stereo unspecified) | 0 | 0 | 0 | 0 | 29 | 0 | 0
COc1ccc(C)cc1NC(=O)C1CCN(C(=O)Cc2ccccc2)CC1 | 0 | 0 | 0 | 0 | 41 | 0 | 0
CCc1ccc(OCC(=O)NC(C)C)cc1 | 0 | 0 | 0 | 0 | 0 | - | -
O=C(CCl)Nc1ccc(N=Nc2ccccc2)cc1 | 0 | 0 | 0 | 0 | 28 | 0 | 94
CC(C)Oc1ccc(CN=C(N)N=C(N)N)cc1Cl | 0 | 0 | 0 | 0 | 30 | 40 | 65
O=C1C=CC(=O)N1CCNc1ncc(C(F)(F)F)cc1Cl | 74 | 0 | 0 | 0 | 48 | 0 | 82
Cn1cnnc1Sc1nc([N+](=O)[O-])nn1C | 0 | 0 | 0 | 0 | 0 | - | -
COc1ccccc1/C=N/NC(=O)c1c(-c2ccccc2)noc1C | - | 0 | 0 | - | - | - | -
Cc1ccccc1C(=O)c1c[nH]c(C(=O)N2CCN(c3ccccc3F)CC2)c1 | 0 | 0 | 0 | 0 | 0 | - | -
CN(C)S(=O)(=O)c1ccc(-c2csc(N/N=C/c3ccc(O)cc3)n2)cc1 | - | 0 | 0 | 0 | 45 | 49 | 94
CC(=O)n1cc(N(C(=O)CCl)c2ccc(Cl)cc2)c2ccccc21 | - | 0 | 0 | 0 | 98 | 104 | 98
CCOC(=O)c1ccc(NC(=O)NCCc2ccccc2OC)cc1 | 0 | 0 | 0 | 0 | 64 | 0 | 0
COc1ccc(-n2nnnc2S(=O)(=O)CC(=O)N2CCCCC2)cc1 | 0 | 0 | 0 | 0 | 27 | 0 | 88
Brc1ccc(-c2cnc3n2CCCC3)cc1 | 0 | 0 | 0 | 0 | 0 | - | -
COC(=O)/C=C/c1ccc(OC(=O)OC)c(OC(=O)OC)c1 | 0 | 0 | 0 | 0 | 30 | 0 | 82
Cc1ccc(NC(=O)c2ccc([N+](=O)[O-])o2)cc1C | 0 | 0 | 45 | 0 | 37 | 31 | 93
CC(CCc1ccccc1)NC(=O)CCC(=O)N1CCC(C(=O)O)CC1 (stereo unspecified) | - | 0 | 0 | - | - | - | -
CCOC(=O)C1CCN(Cc2cc(Cl)c3ccccc3c2O)CC1 | - | 0 | 0 | - | - | - | -
O=C(CSc1nnc(-c2ccccc2)n1Cc1ccccc1)N1CCOCC1 | 0 | 0 | 0 | 0 | 0 | - | -
Cc1ccc(O)c(NC(=O)CSc2ccc(Cl)cc2)c1 | 0 | 0 | 0 | 0 | 43 | 0 | 71
C=CCOc1ccc(/C=N/N2C(=O)C(CC(=O)Nc3ccc(F)cc3F)SC2=NC)cc1 (stereo unspecified) | 0 | 0 | 0 | 0 | 0 | - | -
SMILES | APP transl inh | KLF5 inh | IEC-6 tox | BaF3 tox | Ba/F3 V617F tox | BaF3 parental 2 | JAK2V617F conf
CCS(=O)(=O)N1Cc2ccccc2CC1C(=O)Nc1ccc(C)cc1 (stereo unspecified) | 0 | 0 | 0 | 0 | 0 | - | -
COC1(OC)C(/C=C/c2ccc(Cl)cc2)C(C#N)(C#N)C1(OC)OC (stereo unspecified) | 0 | 0 | 0 | 0 | 81 | 0 | 73
O=c1[nH]c2ccc(N/C(=N/S(=O)(=O)c3ccccc3)c3ccccc3)cc2[nH]1 | 0 | 0 | 0 | 0 | 29 | 0 | 0
COc1ccc(N2CC(O)=C(c3nc4ccccc4s3)C2=N)cc1 | 0 | 0 | 0 | 0 | 0 | - | -
Cc1ccccc1OS(=O)(=O)c1cn(C)c(=O)n(C)c1=O | 0 | 0 | 0 | 0 | 0 | - | -
CCCc1cc(C(=O)Nc2cc(Br)ccc2O)no1 | 0 | 0 | 0 | 0 | 0 | - | -
CN1CCN(Cc2cc(COCc3ccccc3)c3cccnc3c2O)CC1 | 72 | 0 | 0 | 0 | 38 | 0 | 29
